Screening data from PubChem BioAssay.
TDP1 cell CPT: DT40-hTDP1 cell growth loss with CPT | Potency, µM (doses to about 46.2 µM), for inactives: at the top dose activity change, negative = growth inhibition, actives largely listed as inhibitors | AID 686979 | chicken DT40 Tdp1-/-;hTDP1 cells + 20 nM CPT, ATP luminescence, 48 h | 12% of 420,000 active; further: potency means the concentration at half of the fitted maximal effect; nearly all actives have a fitted effect of over 55% in size
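Chicken DT40 Tdp1-/- cells complemented with human TDP1, 400 cells/well, exposed to compounds plus 20 nM camptothecin for at least 48 h at 37 C; viability read as ATP content by CellTiter-Glo luminescence.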
HT1080-NT tox: kills 2HG-producing HT-1080-NT fibrosarcoma cells | AID 686970 | 1.6% of 360,000 active | HT-1080-NT fibrosarcoma viability, CellTiter-Glo ATP luminescence, 48 h | Potency, µM (highest dose often 46.1 µM), for the others: top-dose activity, negative = less viability, hits mostly cytotoxic;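 further: NT is the 2HG producing partner of a matched IDH1 knockdown line; potency means the concentration at half of the fitted maximal effect; 0% = DMSO-treated cells and -100% = media-only wells without cells; nearly all actives have a fitted effect of over 55% in size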
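Luminescent CellTiter-Glo readout after 48 hours of compound exposure at 37 degrees C defined viability of HT-1080-NT cells. Activity was normalized to DMSO wells and cell-free media wells; concentration-response curves were fitted and assigned curve classes.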
TDP1 cell noCPT: qHTS for Inhibitors of human tyrosyl-DNA phosphodiesterase 1 (TDP1): qHTS in cells in absence of CPT; AID 686978, 2013; 15% of 420,000 active; DT40 Tdp1-/- hTDP1 cells, no CPT, ATP luminescence, 48 h; Potency, µM (doses to about 46.2 µM), inactives show at the highest dose activity change, negative = growth inhibition, hits mostly inhibitors; further: potency means the concentration at half of the fitted maximal effect; nearly all actives have a fitted effect of over 55% in size
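Growth of hTDP1-complemented DT40 Tdp1-knockout cells is measured by ATP luminescence after at least 48 hr compound exposure at 37 °C, with DMSO substituting for the 20 nM CPT used in the parallel screen.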
IL1B secr inh: inflammasome signaling inhibition, IL-1 beta readout. 4.7% of 360,000 active. THP-1 LPS/ATP IL-1B secretion, AlphaLISA, 16 h; stronger effect = lower value. activity change, % at 57.5 µM; in the data active means activity change below about -50%; inconclusive means mostly about -30% to -49%
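THP-1 cells pretreated 1 hr with compounds (up to 57.5 uM final), then stimulated with LPS (250 ng/mL final) plus ATP (1.25 mM final); secreted IL-1B measured by AlphaLISA after 16 hr, decreased signal indicating inhibition.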
12-LOX inh: inhibitors of human 12S-lipoxygenase ALOX12; purified 12hLO, xylenol orange hydroperoxide absorbance; Potency, µM (series often up to 108 µM), without a hit: top-dose activity change, negative = inhibition, usual class: inhibitors; 1.1% of 580,000 active; AID 1671190; further: potency means the concentration at half of the fitted maximal effect
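Hydroperoxide product was detected by ferrous iron/xylenol orange as the 573 to 405 nm absorbance ratio. Arachidonic acid at 40 uM (final) was turned over for 30 min at room temperature by 150 nM human 12hLO, pH 7.0 Hepes buffer, after 15 min compound preincubation.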
HT1080 IDH1KD tx: HT-1080 IDH1 knockdown cell toxicity (counter line) | HT-1080 IDH1 knockdown viability, ATP luminescence, 48 h | Potency, µM (doses to about 46.1 µM), for inactives: at the top dose activity, negative = toxicity, actives largely listed as cytotoxic | 2% of 360,000 active | AID 686971;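 further: potency means the concentration at half of the fitted maximal effect; 0% = DMSO wells and -100% = cell-free medium wells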
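HT-1080-IDH1KD cells (IDH1 knocked down), 750/well in RPMI with 5% FBS, treated with compound 48 h at 37 degrees C. Viability by CellTiter-Glo luminescence, normalised to DMSO and no-cell wells; concentration-response curves classed.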
Numbers without * were called inactive; ? = inconclusive; . = not tested or not shown. Many of the other results were omitted from the sample, so hits are more common in it than they were. Unless noted, the call rests on the fitted dose curve; in most records, active means well fitted curve in the direction sought with a large enough effect; inconclusive means small, poorly fitted or top-dose-only effect, or another doubt; inactive means no such curve, though single readings can be large; an effect the other way counts as inactive or inconclusive. Unless noted, on the % scale 0 is the no-effect control and ±100 the full control effect.

SMILES	TDP1 cell CPT	HT1080-NT tox	TDP1 cell noCPT	IL1B secr inh	12-LOX inh	HT1080 IDH1KD tx
CCOC(=O)Cn1c(S(=O)(=O)Cc2cccc(F)c2)nc(-c2ccccc2)c1-c1ccccc1	8.2µM*	-3.2%	10.3µM*	-20.3	22.2%	7.08µM*
Cc1oc(-c2ccc(Cl)cc2)nc1CN1CCC(C(=O)NCCCN2CCOCC2)CC1	29.1µM*	22.4µM*	?	?	-2.6%	?
O=C(C(=O)N1CCN(c2ccncc2)CC1)c1cccc(Br)c1	14.6µM*	-0.9%	14.6µM*	31.6	?	2.3%
Cc1cccc(CN2CCCC(O)(CNCC(C)(C)C)C2=O)c1 (configuration not stated)	.	.	.	.	12.9%	.
COC(=O)[C@@H]1Cc2c([nH]c3ccccc23)[C@H]2C[C@@H](NCCCn3ccnc3)C[C@@H](c3ccc(F)cc3)N21	.	.	.	.	45.6%	.
